We go through 15 sequences from paper PMC4081100, “A DNA-binding-site landscape and regulatory network analysis for NAC transcription factors in Arabidopsis thaliana”.

Common to all, as to assay: universal protein binding microarray (PBM); transcription factors of Arabidopsis thaliana; high values mean tight binding
In assay [1] the target is T1, GST-ANAC055(1-171) (Arabidopsis thaliana, UniProt Q9LDY8 1-171).
T1 sequence: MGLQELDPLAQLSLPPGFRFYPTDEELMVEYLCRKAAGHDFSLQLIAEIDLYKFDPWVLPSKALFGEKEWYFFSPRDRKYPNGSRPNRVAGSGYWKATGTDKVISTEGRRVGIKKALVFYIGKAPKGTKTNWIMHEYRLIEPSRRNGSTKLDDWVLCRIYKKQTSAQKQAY
To be noted: protein: recombinant; tags: GST; chain copies: 2; dsDNA, one strand shown. In outline:
(§1)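 For zinc-finger proteins, zinc acetate was added while GST-tagged NAC-domain, full-length or DNA-binding-domain proteins were induced in cells. Purification used glutathione–Sepharose 4B, and quantification used A280 or anti-GST western blot. Custom all-10-mer Agilent 4 × 180K arrays, made double-stranded by primer extension, each received a protein at 200 to 500 nM final in duplicate. Scoring covered gapped and ungapped 8-mers, with binding given as the normalised enrichment score (E-score).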

The target in assay [2] is T2, GST-VND3 NAC domain (Arabidopsis thaliana, UniProt Q9FH59 12-162).
T2 sequence: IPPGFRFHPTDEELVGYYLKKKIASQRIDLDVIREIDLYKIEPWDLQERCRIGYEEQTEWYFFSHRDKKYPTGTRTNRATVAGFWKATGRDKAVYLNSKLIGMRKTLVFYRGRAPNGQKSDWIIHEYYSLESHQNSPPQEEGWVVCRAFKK
To be noted: protein: recombinant; tags: GST; chain copies: 2; dsDNA, one strand shown. In outline: as §1

Assay [3] addresses GST-WRKY1(266-371) (Arabidopsis thaliana, UniProt Q9SI37 266-371). To be noted: protein: recombinant; tags: GST; dsDNA, one strand shown. In outline: as §1
Assay [4] addresses T3, GST-ANAC019 NAC domain (Arabidopsis thaliana, UniProt Q9C932 14-162).
T3 sequence: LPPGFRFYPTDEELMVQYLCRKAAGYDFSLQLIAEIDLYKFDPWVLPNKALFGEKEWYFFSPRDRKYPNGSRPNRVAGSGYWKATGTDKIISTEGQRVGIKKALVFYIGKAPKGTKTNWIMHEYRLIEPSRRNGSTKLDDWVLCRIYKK
The following applies: protein: recombinant; tags: GST; chain copies: 2; dsDNA, one strand shown. In short, it runs like this: as §1

Assay [5] has as its target T4, GST-NAP(1-166) (Arabidopsis thaliana, UniProt O49255 1-166).
T4 sequence: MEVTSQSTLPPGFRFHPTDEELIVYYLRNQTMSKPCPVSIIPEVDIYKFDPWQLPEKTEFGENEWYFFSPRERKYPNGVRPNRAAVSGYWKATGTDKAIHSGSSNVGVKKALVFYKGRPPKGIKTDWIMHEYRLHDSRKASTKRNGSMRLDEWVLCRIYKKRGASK
To be noted: protein: recombinant; tags: GST; chain copies: 2; dsDNA, one strand shown. In outline: as §1

The target in assay [6] is T5, GST-VND7 NAC domain (Arabidopsis thaliana, UniProt Q9C8W9 9-158).
T5 sequence: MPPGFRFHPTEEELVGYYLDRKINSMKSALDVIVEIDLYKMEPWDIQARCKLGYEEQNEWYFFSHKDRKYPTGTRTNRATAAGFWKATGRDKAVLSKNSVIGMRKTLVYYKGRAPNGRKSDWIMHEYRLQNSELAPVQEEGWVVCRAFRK
The following applies: protein: recombinant; tags: GST; chain copies: 2; dsDNA, one strand shown. In short, it runs like this: as §1

Assay [7] concerns the target T6, GST-ATAF1 NAC domain (Arabidopsis thaliana, UniProt Q39013 7-158).
T6 sequence: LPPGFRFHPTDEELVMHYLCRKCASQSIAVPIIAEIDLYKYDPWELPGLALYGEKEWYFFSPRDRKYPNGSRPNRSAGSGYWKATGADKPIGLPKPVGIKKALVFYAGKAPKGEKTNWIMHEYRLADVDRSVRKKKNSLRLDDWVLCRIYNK
To be noted: protein: recombinant; tags: GST; chain copies: 2; dsDNA, one strand shown. In outline:
as §1

Assay [8] addresses T7, GST-ANAC092(1-285) full length (Arabidopsis thaliana, UniProt Q9FKA0 1-285).
T7 sequence: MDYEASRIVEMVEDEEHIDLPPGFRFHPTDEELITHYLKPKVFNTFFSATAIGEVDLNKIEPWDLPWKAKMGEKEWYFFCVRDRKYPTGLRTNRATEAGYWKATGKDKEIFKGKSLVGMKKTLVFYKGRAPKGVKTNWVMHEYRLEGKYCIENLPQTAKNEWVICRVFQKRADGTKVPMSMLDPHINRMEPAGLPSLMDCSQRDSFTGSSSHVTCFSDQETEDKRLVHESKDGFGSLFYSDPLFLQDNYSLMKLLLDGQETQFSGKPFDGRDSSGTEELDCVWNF
To be noted: protein: recombinant; tags: GST; chain copies: 2; dsDNA, one strand shown. In outline: as §1

Assay [9] concerns the target T8, GST-ANAC092(1-176) (Arabidopsis thaliana, UniProt Q9FKA0 1-176).
T8 sequence: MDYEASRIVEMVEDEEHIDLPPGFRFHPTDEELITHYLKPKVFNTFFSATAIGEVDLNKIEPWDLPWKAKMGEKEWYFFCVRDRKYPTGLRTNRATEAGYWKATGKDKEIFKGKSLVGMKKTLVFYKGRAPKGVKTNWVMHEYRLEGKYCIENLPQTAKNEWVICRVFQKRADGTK
To be noted: protein: recombinant; tags: GST; chain copies: 2; dsDNA, one strand shown. In short, it runs like this:
as §1

In assay [10] the target is GST-NTL6(1-168) (Arabidopsis thaliana, UniProt Q9SCK6 1-168). To be noted: protein: recombinant; tags: GST; chain copies: 2; dsDNA, one strand shown. In short, it runs like this:
as §1

The target of assay [11] is T9, GST-NTL8 NAC domain (Arabidopsis thaliana, UniProt Q9XIN7 14-156).
T9 sequence: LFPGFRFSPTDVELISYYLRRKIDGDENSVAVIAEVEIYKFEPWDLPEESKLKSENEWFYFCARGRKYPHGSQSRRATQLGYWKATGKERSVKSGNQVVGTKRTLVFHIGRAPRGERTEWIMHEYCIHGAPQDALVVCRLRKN
The following applies: protein: recombinant; tags: GST; chain copies: 2; dsDNA, one strand shown. In short, it runs like this:
as §1

In assay [12] the target is T10, GST-NST2(1-184) (Arabidopsis thaliana, UniProt Q9M274 1-184).
T10 sequence: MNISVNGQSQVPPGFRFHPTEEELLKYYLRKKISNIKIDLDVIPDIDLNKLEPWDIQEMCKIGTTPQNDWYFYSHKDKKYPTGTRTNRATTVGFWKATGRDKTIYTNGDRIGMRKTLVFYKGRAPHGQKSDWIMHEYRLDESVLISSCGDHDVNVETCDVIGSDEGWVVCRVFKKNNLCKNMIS
To be noted: protein: recombinant; tags: GST; chain copies: 2; dsDNA, one strand shown. In short, it runs like this: as §1

Sequence of GST-WRKY1(266-371) (Q9SI37 266-371): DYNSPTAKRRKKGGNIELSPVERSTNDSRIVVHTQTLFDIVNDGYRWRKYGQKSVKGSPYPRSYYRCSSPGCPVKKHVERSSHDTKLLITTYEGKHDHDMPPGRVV
Sequence of GST-NTL6(1-168) (Q9SCK6 1-168): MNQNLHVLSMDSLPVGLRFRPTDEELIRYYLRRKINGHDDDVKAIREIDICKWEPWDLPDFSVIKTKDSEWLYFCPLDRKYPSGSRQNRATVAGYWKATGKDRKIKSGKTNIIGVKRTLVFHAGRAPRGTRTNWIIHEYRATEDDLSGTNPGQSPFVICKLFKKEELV

As to TATGGTCA, the binding signal in assay [1] was found to be 0.0561 E-score; in [2], 0.0521 E-score; in assay [3], 0.428 E-score.
AGTCTGAC: the binding signal in assay [4] came out at 0.0699 E-score; in assay [1], 0.0555 E-score; in [5] it was 0.0965 E-score; in [6] it was 0.0919 E-score; in [3], 0.422 E-score.
As for AAGTTGAC, the binding signal in assay [1] came to 0.0649 E-score; in [7] it was 0.0834 E-score; in assay [6] it was 0.0703 E-score; in [3] it was 0.476 E-score.
On to CATTGACG, for which the binding signal is 0.149 E-score in [8], 0.08 E-score in assay [2] and 0.411 E-score in assay [3].
Take AGAGGTAA: the binding signal was 0.145 E-score in [9]; 0.237 E-score in assay [10]; 0.0713 E-score in [4]; 0.0996 E-score in assay [1]; 0.106 E-score in assay [7]; 0.0742 E-score in assay [5]. The values for the binding signal in [11] and in assay [2] were 0.427 E-score and 0.0836 E-score, respectively.
Turning to ATTTTGAC, the binding signal in assay [7] came to 0.15 E-score; in assay [8], 0.0617 E-score; in assay [12], 0.0826 E-score; in [2], 0.101 E-score; in [3], 0.461 E-score.
As for GGGGGTCA, the binding signal in assay [3] is 0.423 E-score.
For the sequence TAGGTCAA, the binding signal in assay [1] was 0.077 E-score; in assay [7] it was 0.145 E-score; in [2], 0.0723 E-score; in assay [3] it was 0.482 E-score.
As for ATTCCCTC, the binding signal in assay [10] came out at 0.115 E-score; in assay [4] it was 0.0664 E-score; in [11], 0.421 E-score; in assay [6] it was 0.0536 E-score.
In the case of ATTGACCC, the binding signal in assay [3] stood at 0.478 E-score.
With GTCAATAA, the binding signal in assay [10] came to 0.109 E-score; in assay [1] it was 0.134 E-score; in assay [7], 0.135 E-score; in assay [5], 0.122 E-score; in assay [12], 0.118 E-score; in assay [6], 0.112 E-score. In assay [3], the binding signal amounted to 0.457 E-score.
On to AGTCAAAG, for which the binding signal was 0.0881 E-score in [11], 0.0935 E-score in [6] and 0.486 E-score in assay [3].
As to ATCTTGAC, the binding signal in [3] was 0.47 E-score.
For the sequence ATGTTGAC, the values for the binding signal in assay [7], in assay [2] and in assay [3] were 0.0521 E-score, 0.0635 E-score and 0.474 E-score, respectively.
Regarding CATTTGAC, the binding signal in assay [1] was 0.0579 E-score; in [7], 0.0746 E-score; in assay [12] it was 0.0611 E-score; in [2] it was 0.105 E-score; in assay [3], 0.462 E-score.
